Data as given in the supplement of paper PMC12645437, “Orthogonal IMiD-Degron Pairs Induce Selective Protein Degradation in Cells” (ACS Chemical Biology, 2025).
Over roughly 8,300 sequences, “log2 fold change of degron read counts, EGFP-low vs EGFP+ sorted cells (limma voom), compound-induced degradation” has its median near -1.1; the highest 2% begin near 3.2. The list comes from a sample in which the highest values are over-represented; it also holds similar and randomly drawn sequences.

T1: CRBN, Q96SW2
T1 chain: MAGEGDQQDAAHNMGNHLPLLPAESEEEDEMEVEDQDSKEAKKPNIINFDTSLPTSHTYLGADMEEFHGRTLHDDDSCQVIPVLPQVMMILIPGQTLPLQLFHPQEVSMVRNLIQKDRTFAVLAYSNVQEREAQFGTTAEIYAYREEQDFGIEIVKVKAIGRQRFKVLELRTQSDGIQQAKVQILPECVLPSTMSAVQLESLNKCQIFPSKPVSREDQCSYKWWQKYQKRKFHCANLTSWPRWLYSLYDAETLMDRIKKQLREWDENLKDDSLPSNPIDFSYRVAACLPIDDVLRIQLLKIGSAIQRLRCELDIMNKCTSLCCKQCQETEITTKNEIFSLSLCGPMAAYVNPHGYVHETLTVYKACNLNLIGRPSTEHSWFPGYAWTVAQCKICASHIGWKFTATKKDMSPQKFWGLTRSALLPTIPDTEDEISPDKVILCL

B1: 46F_47H_49N_50I_52G_53A_54C_55F_67L_, Q9UKT9 (peptide)
chain: FHCNICGACFTQKGNLLRHIKL
B2: 46F_47G_49N_50Q_52G_53H_54W_55F_67L_, Q9UKT9 (peptide)
chain: FGCNQCGHWFTQKGNLLRHIKL
B3: 46F_47N_49P_50Q_52G_53A_54G_55F_67L_, Q9UKT9 (peptide)
chain: FNCPQCGAGFTQKGNLLRHIKL
B4: 46F_47Y_49E_50I_52G_53A_54C_55F_67L_, Q9UKT9 (peptide)
chain: FYCEICGACFTQKGNLLRHIKL
B5: 46F_47E_49E_50I_52G_53A_54C_55F_67L_, Q9UKT9 (peptide)
chain: FECEICGACFTQKGNLLRHIKL
B6: 46F_47G_49E_50I_52G_53A_54C_55F_67L_, Q9UKT9 (peptide)
chain: FGCEICGACFTQKGNLLRHIKL
B7: 46F_47R_49E_50I_52G_53A_54C_55F_67L_, Q9UKT9 (peptide)
chain: FRCEICGACFTQKGNLLRHIKL
B8: 46F_47T_49E_50I_52G_53A_54C_55F_67L_, Q9UKT9 (peptide)
chain: FTCEICGACFTQKGNLLRHIKL
B9: 46F_47M_49E_50I_52G_53A_54C_55F_67L_, Q9UKT9 (peptide)
chain: FMCEICGACFTQKGNLLRHIKL
B10: 46F_47D_49E_50I_52G_53A_54C_55F_67L_, Q9UKT9 (peptide)
chain: FDCEICGACFTQKGNLLRHIKL
B11: 46F_47V_49E_50I_52G_53A_54C_55F_67L_, Q9UKT9 (peptide)
chain: FVCEICGACFTQKGNLLRHIKL
B12: 46F_47Q_49E_50I_52G_53A_54C_55F_67L_, Q9UKT9 (peptide)
chain: FQCEICGACFTQKGNLLRHIKL
B13: 46F_47C_49E_50I_52G_53A_54C_55F_67L_, Q9UKT9 (peptide)
chain: FCCEICGACFTQKGNLLRHIKL
B14: 46F_47K_49E_50I_52G_53A_54C_55F_67L_, Q9UKT9 (peptide)
chain: FKCEICGACFTQKGNLLRHIKL
B15: 46F_47S_49E_50I_52G_53A_54C_55F_67L_, Q9UKT9 (peptide)
chain: FSCEICGACFTQKGNLLRHIKL

Target: T1, CRBN, Q96SW2
Assay: log2 fold change of degron read counts, EGFP-low vs EGFP+ sorted cells (limma voom), compound-induced degradation; higher = more compound-induced degradation of the degron-EGFP fusion; degrons are variants of IKZF1/3 zinc finger 2; compound dose not given here
Settings: Jurkat, 18 h
Method: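 Pooled library of 8380 IKZF3 ZF2 degron mutants (positions 146-167 varied within the IKZF3 130-189 degron; only the varied core is printed, flanks not printed) fused to EGFP with IRES-mCherry, lentivirally expressed in Jurkat cells. mCherry+ cells were treated with one IMiD compound for 18 h (dose not stated) and FACS-sorted into EGFP-low and EGFP+ populations. Degron sequences were counted by NGS, and log2FC (EGFP-low vs EGFP+) was estimated by limma voom over 3 biological replicates.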

[1] = compound: compound 19 (5-tert-butyl-thalidomide)
[2] = compound: compound 22 (5-morpholino-thalidomide)
[3] = compound: compound 33 (diphenyl IMiD analogue)
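Note: pooled lentiviral library of zinc finger degron-EGFP fusions in mCherry-positive Jurkat cells, FACS-sorted after compound exposure, with degron abundance counted by next-generation sequencing.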

Row | Sequence | log2 fold change of degron read counts [1] | log2 fold change of degron read counts [2] | log2 fold change of degron read counts [3] | log2 fold change of degron read counts (compound: thalidomide)
1 | B1 | 1.16 | 1.39 | 0.659 | -0.53
2 | B2 | -0.98 | -1.42 | -1.2 | -0.959
3 | B3 | -0.184 | -2.36 | -1.35 | -2.07
4 | B4 | 3.73 | 3.6 | 2.92 | 1.43
5 | B5 | 0.505 | -1.14 | 1.9 | 2.35
6 | B6 | 3.4 | 2.93 | 2.06 | 1.14
7 | B7 | 0.0911 | -0.251 | 1.83 | 1.53
8 | B8 | 1.77 | 2.36 | 2.49 | 2.86
9 | B9 | 0.319 | 0.12 | 2.53 | 1.09
10 | B10 | 1.52 | -0.309 | 0.629 | 0.633
11 | B11 | 0.542 | 1.78 | 2.28 | 2.75
12 | B12 | 1.23 | 3.08 | 2.71 | 3.48
13 | B13 | 2.78 | 2.06 | 2.71 | 2.24
14 | B14 | -0.172 | -3.02 | -3.63 | -0.785
15 | B15 | 3.31 | 2.47 | 2.56 | 1.4
